G9a block = inhibitors of human histone lysine methyltransferase G9a. G9a H3K9 monomethylation, AlphaScreen, 2 h. 350,000 compounds, 8.8% hits. Potency, µM (top dose mostly 102 µM), actives largely listed as inhibitors. AID 504332; note: nearly all actives have a fitted effect of over 75% in size
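AlphaScreen detection with an anti-monomethyl H3K9 antibody quantified product after a 2 h room-temperature reaction containing 500 nM biotinylated H3K9 peptide, 20 µM SAM and 20 nM enzyme, which had been preincubated 15 min with compound.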
GLS inhibitor = blocks human kidney-isoform glutaminase activity. O94925. GLS enzymatic activity, qHTS titration. Potency, µM (doses to about 45.5 µM), most hits filed as inhibitors. 410,000 compounds, 0.21% hits. AID 624170
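hKGA; 45 mM KH2PO4 pH 8.2 + 0.02% Tween-20; cpd via pin tool; 1 mM Gln soln; GluOx/HRP/Amplex Red; RT 30 min; fluor. t0 & final.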
BAZ2B inh = BAZ2B (human) inhibition. Q9UIF8. 360,000 compounds, 4.4% hits. AlphaScreen BAZ2B-H3K14Ac peptide displacement. Potency, µM (highest dose often 114 µM), usual class: inhibitors; note: nearly all actives have a fitted effect of over 60% in size
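AlphaScreen displacement: compounds (up to 110uM) incubated 30 min at room temperature with a preformed 50 nM BAZ2B/50 nM biotinylated H3K14Ac peptide complex in PBS pH 7.4 with Tween-20. Donor and acceptor beads at 10 ug/mL final added, 20 min light-protected before reading.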
HP1b binding inh = HP1-beta chromodomain-methylated histone interaction inhibition. 390,000 compounds, 0.56% hits. AID 540317. AlphaScreen HP1-beta / biotin-H3K9me3 peptide binding. P83916. Potency, µM (top dose mostly 114 µM), most hits filed as inhibitors; note: nearly all actives have a fitted effect of over 70% in size
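Compound inhibition of the preformed complex between 50 nM HP1-beta and 50 nM biotinylated H3K9me3 peptide was read by AlphaScreen. Buffer was PBS pH 7.4 with 0.01% Tween-20. Incubations ran 30 min at room temperature, with 10 ug/mL donor/acceptor beads.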
L3MBTL1 inh = blocks human L3MBTL1; Q9Y468; AlphaScreen L3MBTL1–H3K9me1 peptide binding; Potency, µM (top dose mostly 57.1 µM), usual class: inhibitors; 230,000 compounds, 0.66% hits; AID 485360; note: nearly all actives have a fitted effect of over 60% in size
Target sequence (Q9Y468 whole entry, looked up): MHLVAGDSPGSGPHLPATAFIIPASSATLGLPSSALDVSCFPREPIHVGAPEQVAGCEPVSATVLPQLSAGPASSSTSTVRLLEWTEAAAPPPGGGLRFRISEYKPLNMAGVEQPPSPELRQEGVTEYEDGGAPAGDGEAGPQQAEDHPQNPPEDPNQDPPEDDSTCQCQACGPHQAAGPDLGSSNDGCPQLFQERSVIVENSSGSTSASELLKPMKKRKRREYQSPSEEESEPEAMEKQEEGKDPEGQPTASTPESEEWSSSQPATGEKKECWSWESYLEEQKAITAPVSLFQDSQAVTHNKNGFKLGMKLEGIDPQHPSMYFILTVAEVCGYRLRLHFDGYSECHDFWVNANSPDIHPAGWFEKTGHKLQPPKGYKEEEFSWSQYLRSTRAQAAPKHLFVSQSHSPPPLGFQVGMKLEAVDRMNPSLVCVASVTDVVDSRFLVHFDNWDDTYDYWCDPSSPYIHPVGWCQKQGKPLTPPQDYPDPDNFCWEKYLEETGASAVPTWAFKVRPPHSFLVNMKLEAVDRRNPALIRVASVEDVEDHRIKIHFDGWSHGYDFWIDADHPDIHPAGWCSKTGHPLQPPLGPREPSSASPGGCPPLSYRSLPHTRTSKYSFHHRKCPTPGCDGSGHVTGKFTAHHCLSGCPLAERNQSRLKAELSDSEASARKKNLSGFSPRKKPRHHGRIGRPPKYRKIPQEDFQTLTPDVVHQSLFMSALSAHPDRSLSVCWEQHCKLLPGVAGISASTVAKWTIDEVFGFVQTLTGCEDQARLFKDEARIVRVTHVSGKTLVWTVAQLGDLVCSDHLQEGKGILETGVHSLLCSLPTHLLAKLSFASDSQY
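L3MBTL1 (50 nM) pre-complexed 30 min with biotinylated H3(1-15)K9me1 peptide (75 nM), then compounds added for 30 min at room temperature; AlphaScreen streptavidin donor/nickel chelate acceptor beads (10 ug/mL final) read after 30 min dark incubation.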
JMJD2A Tudor = inhibitors of human JMJD2A Tudor domain. O75164. AlphaScreen JMJD2A-Tudor / H3K4me3 peptide binding. Potency, µM (top dose mostly 114 µM), actives largely listed as inhibitors. 390,000 compounds, 4.4% hits. AID 504339; note: nearly all actives have a fitted effect of over 50% in size
Numbers stand for hits; [ ] = remark or other dose. An excerpt weighted towards active compounds, which were near 10% of everything screened. Calls come from the whole dose curve; as a rule, active = well fitted curve in the direction sought with a large enough effect; inconclusive = small, poorly fitted or top-dose-only effect, or another doubt; inactive = no such curve, though single readings can be large; an effect the other way counts as inactive or inconclusive.

`CCOc1ccccc1NC(=O)N1CCN(S(=O)(=O)c2ccc3c(ccn3C)c2)CC1` gave G9a block inactive, GLS inhibitor inactive, BAZ2B inh inactive, HP1b binding inh inactive and JMJD2A Tudor inactive.
`O=C(NCc1ccc(Cl)cc1)C1CCN(c2nn3cc(-c4ccc(F)cc4)nc3s2)CC1` gave G9a block inactive, GLS inhibitor inactive, BAZ2B inh inactive, HP1b binding inh inactive and JMJD2A Tudor inactive.
For COCc1nnc(NC(=O)C2CC(=O)N(c3ccc(C)c(Cl)c3)C2)s1 (stereo not given) the results were G9a block 15.8µM, GLS inhibitor inactive, BAZ2B inh inactive, HP1b binding inh inactive, L3MBTL1 inh inactive and JMJD2A Tudor inactive.
For O=[N+]([O-])c1ccc(O)c(/C=N/Nc2ncnc3c2cnn3-c2ccccc2)c1 the results were G9a block inactive, GLS inhibitor inactive, BAZ2B inh inconclusive, HP1b binding inh inactive and JMJD2A Tudor 79.4µM.
For CCN(CC)S(=O)(=O)c1ccc(N2CCCC2)c(NC(=O)CC(C)(C)C)c1 the results were GLS inhibitor inactive, BAZ2B inh inactive, HP1b binding inh inactive, L3MBTL1 inh inactive and JMJD2A Tudor inactive.
For Cc1ccc(N=Nc2c(O)n(CN3CCOCC3)c3ccccc23)cc1 the results were G9a block inactive, GLS inhibitor inactive, BAZ2B inh inactive, HP1b binding inh inactive, L3MBTL1 inh inactive and JMJD2A Tudor inactive.
`Oc1ccc(-c2nc(=S)[nH][nH]2)cc1` gave G9a block 1.3µM, GLS inhibitor inactive, BAZ2B inh inactive, HP1b binding inh inactive, L3MBTL1 inh inactive and JMJD2A Tudor 5µM.
Screening CCCCCCCCCCCCCCCC(=O)OCC(COP(=O)(O)O)OC(=O)CCCCCCCCCCCCCCC (stereo not given) returned G9a block inactive.
For CCc1c(C)sc2c1CCN(Cc1cccc(OC)c1)C2c1ccccc1 (stereo not given) the results were G9a block inactive[12.7 µM], GLS inhibitor inactive, BAZ2B inh inactive, HP1b binding inh inactive and JMJD2A Tudor inactive.
`Cc1oc(-c2ccc3c(c2)OCCO3)cc1C(=O)NC(Cc1ccccc1)C(=O)O` (stereo not given) gave G9a block 35µM, GLS inhibitor inactive, BAZ2B inh inconclusive, HP1b binding inh inactive, L3MBTL1 inh inactive and JMJD2A Tudor inactive.
For N/C(=N\NS(=O)(=O)c1ccccc1C(F)(F)F)c1ccccn1 the results were GLS inhibitor inactive, BAZ2B inh inactive, HP1b binding inh inactive, L3MBTL1 inh inactive and JMJD2A Tudor inactive.
CN(C)CCCNCCCNC(=O)/C(=N\O)c1ccccn1 was read as G9a block 7.94µM, GLS inhibitor inactive, BAZ2B inh 50.1µM, HP1b binding inh inactive, L3MBTL1 inh inactive and JMJD2A Tudor inconclusive.
For CCOc1ccc(-n2cc(-c3ccc(OC)c(OC)c3)[nH]c2=S)cc1 the results were G9a block 2.51µM, GLS inhibitor inactive, HP1b binding inh inconclusive and JMJD2A Tudor 11.2µM.
Screening Cc1cccc2c(N)c3c(nc12)N(C)CC3 returned G9a block 50µM, GLS inhibitor inactive, BAZ2B inh 50µM, HP1b binding inh inactive and JMJD2A Tudor 18µM.
Screening COCCN1C(=O)C(=O)/C(=C(/O)c2ccc3c(c2)OCCO3)C1c1ccc(C(=O)OC)cc1 (stereo not given) returned G9a block inconclusive, GLS inhibitor inactive, BAZ2B inh inconclusive, HP1b binding inh inactive, L3MBTL1 inh inactive and JMJD2A Tudor 45µM.
For CC(C)C(C)(C#N)NC(=O)CSc1nnc(-c2ccncc2)n1Cc1ccccc1 (stereo not given) the results were G9a block inactive, GLS inhibitor inactive, BAZ2B inh inactive, HP1b binding inh inconclusive, L3MBTL1 inh inactive and JMJD2A Tudor 71µM.
Screening O=C1Nc2ccccc2N=C(c2ccccc2)C1N1CCOCC1 (stereo not given) returned G9a block 39.8µM, GLS inhibitor inactive, BAZ2B inh inactive, HP1b binding inh inactive, L3MBTL1 inh inactive and JMJD2A Tudor inactive.
O=C(O)c1ccc(Cl)c(S(=O)(=O)N(Cc2ccccc2)c2ccccc2)c1 was read as G9a block inconclusive, GLS inhibitor inactive, BAZ2B inh inactive, HP1b binding inh inactive and JMJD2A Tudor inactive.
Cc1cccc(N2CCN(S(=O)(=O)c3ccc4c(c3)C(C)(C)C(=O)N4C)CC2)c1C was read as GLS inhibitor inactive, BAZ2B inh 50µM, HP1b binding inh inactive, L3MBTL1 inh inconclusive and JMJD2A Tudor inconclusive.
